# Screens: PubChem, Sanford-Burnham Center for Chemical Genomics
# An excerpt weighted towards active compounds, which were near 28% of everything screened.
# CYP2C9 inh = inhibitors of human CYP2C9; P11712; CYP2C9 Supersomes, luciferin-H conversion, luminescence; inhibition, % at 5 µM; actives 20% (n = 96,000); AID 777;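 active means blocking of liver enzyme CYP2C9 beyond about 50% at 5 µM, limit read from the data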
# Target sequence (P11712 whole entry, looked up): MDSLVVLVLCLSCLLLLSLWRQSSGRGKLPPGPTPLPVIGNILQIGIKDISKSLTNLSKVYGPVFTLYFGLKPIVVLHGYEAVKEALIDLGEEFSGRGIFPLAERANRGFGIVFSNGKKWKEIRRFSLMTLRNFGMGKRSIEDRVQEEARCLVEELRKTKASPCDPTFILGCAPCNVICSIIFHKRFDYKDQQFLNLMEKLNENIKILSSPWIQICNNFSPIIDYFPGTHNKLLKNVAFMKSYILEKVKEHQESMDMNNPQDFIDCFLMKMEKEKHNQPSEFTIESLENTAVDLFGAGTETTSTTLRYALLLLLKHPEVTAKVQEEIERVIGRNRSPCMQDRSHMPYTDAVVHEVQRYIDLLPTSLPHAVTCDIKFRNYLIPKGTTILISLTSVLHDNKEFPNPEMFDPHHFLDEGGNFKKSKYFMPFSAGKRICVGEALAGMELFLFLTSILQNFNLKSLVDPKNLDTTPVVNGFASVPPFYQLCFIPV
# CD11b adhes enh = increases human CD11b/CD18 adhesion to fibrinogen; P05107+P11215; K562 CD11b/CD18 adhesion to fibrinogen, ATPlite luminescence; activation, % at 10 µM; actives 0.07% (n = 93,000); AID 1499;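 active means 10 µM primary screen giving 50% or more activity, confirmed by 40% or more on retest at that dose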
# CD11b adhes inh = CD11b/CD18-fibrinogen binding inhibition; actives 0.54% (n = 93,000); P05107+P11215; inhibition, % at 10 µM; K562 CD11b/CD18 adhesion to fibrinogen, ATPlite luminescence; Mn2+ added to activate the integrin;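 active means primary inhibition of 50% or more at 10 µM, then 40% or more on retest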
# CYP2C19 activ = increases human CYP2C19 enzyme activity. activation factor at 5 µM. P33261. recombinant CYP2C19, luciferin-H EGE luminescence; hits give high values; 0 = fully inhibited enzyme, 1 = untreated enzyme. AID 1025. 96,000 tested, under 10 active;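 active means activation factor of at least 2 at 5 µM in the primary screen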;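 further: 0 = wells with 2.5 mM tranylcypromine and 1 = vehicle-only wells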
# CYP2C19 inh = blocks human cytochrome P450 2C19; P33261; CYP2C19 Supersomes, luciferin-H EGE luminescence, 30 min; inhibition, % at 5 µM; actives 21% (n = 96,000);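 active means CYP2C19 inhibition above a set limit at 5 µM in the primary screen, cut at about 50% in these data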;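 further: plate controls were negative control wells for no effect and 2.5 mM tranylcypromine positive control for full effect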
# CYP2C9 act = increases human cytochrome P450 2C9 activity. P11712. actives 1.4% (n = 96,000). recombinant CYP2C9, luciferin-H conversion, luminescence; hits give high values; factor 1 = untreated enzyme, 0 = blocked. activation factor at 5 µM. AID 1024;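 active means activation factor of 2 or more for CYP2C9 at a 5 µM dose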;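 further: 0 = sulfaphenazole-blocked wells and 1 = vehicle-only wells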
# The depositor's hits bear a star; / = no result given.
SMILES,CYP2C9 inh,CD11b adhes enh,CD11b adhes inh,CYP2C19 activ,CYP2C19 inh,CYP2C9 act
Clc1cc(Cl)cc(Nc2ncn[nH]2)c1,4,-2,0,0.5,50*,1
Cc1cccc(S(=O)(=O)N2CN(Cc3ccco3)c3nc4ccccc4nc32)c1,61*,-8,25,0.2,79*,0.4
CCOC(=O)/C=C1\SCC(=O)N1CCOc1cccc(Br)c1,80*,3,-11,0.2,82*,0.2
CC(C)Sc1nc2c(c(=O)n1C)SC(C)C2 (stereo unspecified),41,-3,3,0.8,18,0.6
CC(C)c1ccc(N(CC(=O)NCCSC(C)(C)C)S(C)(=O)=O)cc1,38,1,3,0.4,61*,0.6
O=C(Nc1ccccc1)NC1CS(=O)(=O)CC1O (stereo unspecified),-13,-1,-20,1.2,-17,1.1
CC(NC(=O)c1cccnc1)C(c1cccs1)N1CCN(C)CC1 (stereo unspecified),1,-1,-5,0.9,9,1
N#CCCN/N=C(/Cc1nc2ccccc2[nH]1)c1cccc(Cl)c1,63*,6,4,0.1,86*,0.4
CCOC(=O)N1CCC(NC(=O)CN2C(=O)CSc3nc(C)cc(C)c32)CC1,26,4,-8,0.4,61*,0.7
c1ccc(-c2nc3ccccc3c3nncn23)cc1,6,-1,-16,0.8,21,0.9
CCCNS(=O)(=O)c1ccc(CCC(=O)N2CCN(c3ccc(OC)cc3)CC2)cc1,87*,1,4,0.2,80*,0.1
CCCN(S(=O)(=O)c1ccc(OCC)cc1)S(=O)(=O)c1cccs1,41,2,-8,0.7,30,0.6
O=C(OCC(=O)N1CCc2ccccc21)c1ccccc1,6,5,3,0.8,25,0.9
CCn1c(Cc2ccccc2)nnc1SCC(=O)Nc1nc(C)c(C)s1,-13,5,-1,0.8,24,1.1
O=C(NN1C(=O)c2ccccc2C1=O)C1CCCCC1,5,/,/,0.9,12,1
NC(=O)c1c(NC(=O)c2cccs2)sc2c1CCCCCC2,85*,-3,17,0.2,84*,0.2
C=CCn1c(C)cc(C(=O)CN2C(=O)NC3(CCCc4ccccc43)C2=O)c1C (stereo unspecified),82*,6,10,0.6,44,0.2
COC(=O)CCN(C(=O)c1cccc(OC(C)=O)c1)c1ccccn1,7,-4,-11,1,3,0.9
CN1C2C=C(N(CCc3c[nH]c4ccccc34)C(=O)c3ccc(Cl)cc3)CC1CC2 (stereo unspecified),1,/,/,0.9,7,1
CCOC(=O)N1CCN(C(=O)COc2cccc3c2CCN(Cc2ccc(F)cc2)C3=O)CC1,/,-2,27,/,/,/
CCSc1nnc(NC(=O)CSc2nc3c(c(=O)n2CC)SC(C)C3)s1 (stereo unspecified),38,/,/,1,3,0.6
CCCCCCCCCCNC(=O)C(=O)Nc1ccccn1,1,1,9,0.4,55*,1
CC(=O)Nc1ccc(NC(=O)CN2CCN(c3cccc(C(F)(F)F)c3)CC2)cc1,17,-2,0,0.9,14,0.8
COc1ccc(C2=NOC3(CC(=O)N(c4ccc5ccccc5c4)C3=O)C2)c(OC)c1 (stereo unspecified),5,-4,0,1,-2,0.9
O=C(Nc1ccccc1C(=O)NCc1cccnc1)c1ccco1,54*,2,-8,0.2,78*,0.5
SMILES,CYP2C9 inh,CD11b adhes enh,CD11b adhes inh,CYP2C19 activ,CYP2C19 inh,CYP2C9 act
COc1ccccc1NC(=S)NC(=O)CC(C)C,35,/,/,0.8,24,0.7
CS(=O)(=O)N(CC(=O)N1CCN(c2cccc(Cl)c2)CC1)c1cccc(F)c1,-1,-1,1,1,-5,1
Cc1cc(S(=O)(=O)N2CCN(Cc3ccccc3)CC2)c(C)s1,62*,4,-10,0,99*,0.4
CC12C=CC3(CN(Cc4ccccc4)C(=O)C3C1C(=O)NC1CC1)O2 (stereo unspecified),2,-4,-3,0.9,11,1
CCCCn1nc(CC(=O)O)c2ccccc2c1=O,3,0,-6,0.3,69*,1
O=C(/C=C/c1ccccc1)NCCSc1ccc(Cl)cc1,-53,/,/,0.9,15,1.5
O=c1c2c3c(sc2n2cnnc2n1CCc1ccccc1)CCCC3,11,-2,0,0.9,7,0.9
CNc1nc(C)cc(C)c1S(=O)(=O)c1ccc(C)cc1,-261,/,/,0.2,82*,3.6*
COCCCNC(=O)CCc1nc2cccnc2n1Cc1ccccc1,15,-4,-12,0.9,6,0.8
CC(=O)Nc1ccc(-c2nnc(SCC(=O)Nc3ccc4c(c3)oc3ccccc34)n2C)cc1,69*,/,/,0.5,47,0.3
N#CCSc1nnc(Cc2cccc3ccccc23)n1C1CCCCC1,45,2,0,0.4,57*,0.6
O=C(/C=C/c1ccc2c(c1)OCO2)NCCSCc1cccc(Cl)c1,43,/,/,0.7,25,0.6
Cc1nn(-c2ccccc2)c2sc(C(=O)N(CC(=O)NC(C)(C)C)Cc3ccco3)cc12,56*,1,8,0.8,25,0.4
CN1C(=O)C2(Nc3ccccc3-c3nc4ccccc4n32)c2ccccc21 (stereo unspecified),64*,2,-12,0.3,71*,0.4
CCCc1ccc(OCC(=O)O)cc1,4,2,-6,1,-3,1
CCC1Oc2ccc(C)cc2N(CC(=O)NCc2ccccc2OC)C1=O (stereo unspecified),-29,/,/,0.1,91*,1.3
COc1ccc(/C=N\NC(=O)C2C(=O)NCC2c2ccccc2)cc1O (stereo unspecified),-2,/,/,1,-4,1
CC(C)Cc1ccc(C(C)C(=O)Nc2nccs2)cc1 (stereo unspecified),68*,0,5,0.5,51*,0.3
COc1c(C)cc(Br)cc1C(=O)Nc1cccc(NC(=O)c2ccco2)c1,83*,1,0,0,97*,0.2
Cc1c(Cl)cccc1NC(=O)C1NC(=O)CC1c1ccccc1 (stereo unspecified),46,3,-7,0.2,81*,0.5
COc1cccc(-n2c(SCC(=O)NC(C)(C)C)nnc2-c2ccoc2C)c1,11,-2,-3,0.3,73*,0.9
O=C(CN(C(=O)c1ccco1)c1cccc(F)c1)NCc1ccc(F)cc1,35,-2,13,0.2,78*,0.7
COC(=O)C1Sc2[nH]c(=O)sc2C(c2ccc(Cl)cc2)C1C(=O)OC (stereo unspecified),93*,-1,-9,0.3,75*,0.1
